HT1080NT lethal: qHTS for induction of synthetic lethality in tumor cells producing 2HG: qHTS for the HT-1080-NT fibrosarcoma cell line; HT-1080-NT fibrosarcoma viability, CellTiter-Glo ATP luminescence, 48 h; Potency, µM (highest dose often 46.1 µM), for inactives: top-dose activity, negative = less viability, hits mostly cytotoxic; 1.6% of 360,000 active;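 further: NT is the 2HG producing partner of a matched IDH1 knockdown line; potency means the concentration at half of the fitted maximal effect; 0% = DMSO-treated cells and -100% = media-only wells without cells; nearly all actives have a fitted effect of over 55% in size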
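750 cells/well, RPMI + 5% FBS; 2 h settle, compound pin-transfer, 48 h at 37 degrees C. CellTiter-Glo 10 min RT, luminescence. Normalized to DMSO and media-only wells.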
TDP1 cell CPT: qHTS for Inhibitors of human tyrosyl-DNA phosphodiesterase 1 (TDP1): qHTS in cells in presence of CPT | chicken DT40 Tdp1-/-;hTDP1 cells + 20 nM CPT, ATP luminescence, 48 h | Potency, µM (highest dose often 46.2 µM), inactives show top-dose activity change, negative = growth inhibition, most hits filed as inhibitors | 12% of 420,000 active; further: potency means the concentration at half of the fitted maximal effect; nearly all actives have a fitted effect of over 55% in size
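Cell growth measured by CellTiter-Glo luminescence after a minimum 48 h, 37 C compound exposure with 20 nM CPT in Tdp1-knockout DT40 cells stably expressing hTDP1, seeded 400/well; qHTS titration format.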
ELG1 repair inh: qHTS screen for small molecules that inhibit ELG1-dependent DNA repair in human embryonic kidney (HEK293T) cells expressing luciferase-tagged ELG1. HEK293T ELG1-luciferase reporter, luminescence, 16 h; DNA damage induced by 5-fluorouridine. Potency, µM (doses to about 46.1 µM), for the others: at the top dose activity change, negative = inhibition, most hits filed as inhibitors. 2.3% of 330,000 active. AID 504467, 2011; further: potency means the concentration at half of the fitted maximal effect; nearly all actives have a fitted effect of over 55% in size
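Overnight (16 hr) co-exposure of 2,000 cells/well to 5-fluorouridine and compound at 37 °C preceded detection. Luciferase was quantified via ONE-Glo luminescence; loss of signal denotes inhibition.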
HT1080 IDH1KD tx: qHTS for induction of synthetic lethality in tumor cells producing 2HG: qHTS for the HT-1080-IDH1KD cell line. HT-1080 IDH1 knockdown viability, ATP luminescence, 48 h. Potency, µM (series often up to 46.1 µM), without a hit: at the top dose activity, negative = toxicity, hits mostly cytotoxic. 2% of 360,000 active. AID 686971, 2013;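 further: potency means the concentration at half of the fitted maximal effect; 0% = DMSO wells and -100% = cell-free medium wells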
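Using the IDH1-knockdown HT-1080 line run in the same batch and compound series as the NT line, viability after 48 h at 37 °C was determined by CellTiter-Glo luminescence and expressed as % activity.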
TDP1 cell noCPT: qHTS for Inhibitors of human tyrosyl-DNA phosphodiesterase 1 (TDP1): qHTS in cells in absence of CPT; DT40 Tdp1-/- hTDP1 cells, no CPT, ATP luminescence, 48 h; Potency, µM (highest dose often 46.2 µM), inactives show at the highest dose activity change, negative = growth inhibition, hits mostly inhibitors; 15% of 420,000 active; AID 686978, 2013; further: potency means the concentration at half of the fitted maximal effect; nearly all actives have a fitted effect of over 55% in size
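Camptothecin absent (DMSO only). Human TDP1-complemented DT40 knockout cells, 400 cells/well, 37 °C for minimum 48 hr; ATP measured via CellTiter-Glo, 30 min dark incubation, luminescence.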
IL1B secr inh: qHTS for Inhibitors of Inflammasome Signaling: IL-1-beta AlphaLISA Primary Screen. AID 743279, 2014. 4.7% of 360,000 active. THP-1 LPS/ATP IL-1B secretion, AlphaLISA, 16 h; active compounds read low. activity change, % at 57.5 µM; in the data active means activity change below about -50%; inconclusive means mostly about -30% to -49%
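Secreted IL-1B measured by AlphaLISA bead assay after 16 h compound exposure of THP-1 cells; compounds (final up to 57.5 uM) added 1 h before LPS (250 ng/mL) and ATP (1.25 mM) stimulation; lower signal means less secretion.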
* marks the source's active call; other numbers are inactive results; i = inactive; ? = inconclusive; · = no result given; [ ] = another dose, or the depositor's remark. In the library only some 19% were active in any assay of this set; here they are far more common. Unless noted, the call rests on the fitted dose curve; in most records, active means well fitted curve in the direction sought with a large enough effect; inconclusive means small, poorly fitted or top-dose-only effect, or another doubt; inactive means no such curve, though single readings can be large; an effect the other way counts as inactive or inconclusive. Unless noted, on the % scale 0 is the no-effect control and ±100 the full control effect.

SMILES | HT1080NT lethal | TDP1 cell CPT | ELG1 repair inh | HT1080 IDH1KD tx | TDP1 cell noCPT | IL1B secr inh
COc1ccccc1NS(=O)(=O)c1ccc2oc(SCc3ccc(F)cc3)nc2c1 | ? | 16.4µM* | 12.5% | -28.5% | 16.4µM* | -6.2
CC(C)C(c1nnnn1Cc1ccc2c(c1)OCO2)N1CCN(c2ccccc2)CC1 (stereo not drawn) | 8.1% | -14.6% | -0.1% | 6.8% | 20.6µM* | 16.7
CCCCCCC(=O)N/N=C/c1ccc(Br)cc1 | 8.7% | 2.7% | 6.8% | 9.5% | -26.0% | -20.5
O=C(COC(=O)c1ccc(S(=O)(=O)N2CCCC2)cc1)Nc1ccc(N2CCOCC2)cc1 | 16.3% | 18.4µM* | 8.1% | -7.4% | ? | 31.4
N#C/C(=C\c1c(N2CCCCC2)nc2ccccn2c1=O)C(=O)NC1CCS(=O)(=O)C1 (stereo not drawn) | 9.2% | -3.2% | -2.3% | 7.5% | -8.3% | -6.1
Cc1ccc(C(=O)Nc2cccc(C(=O)O)c2)cc1S(=O)(=O)N1CCCC1 | · | -5.4% | · | · | -26.0% | ·
Cc1ccc(S(=O)(=O)N2CCN(C(=O)c3ccc(N4CCCCC4)c([N+](=O)[O-])c3)CC2)cc1 | 13.7% | ? | -24.5% | 4.6% | -17.4% | -61.9*
Cc1ccc(CNc2ncnc3cc(Cl)ccc23)o1 | -4.8% | 10.3µM* | -18.5% | -3.2% | 13µM* | -17.8
O=C(COc1ccc(F)cc1)OCc1cc(=O)n2nc(-c3cccs3)sc2n1 | · | -24.3% | · | · | ? | ·
CC1CN(CCOc2ccccc2C(C)C)CC(C)O1 (stereo not drawn) | 4.8% | -26.3% | -12.4% | 11.0% | -17.5% | 18.7
CN(Cc1ccccc1)C(=O)COC(=O)C12CC3CC(CC(Br)(C3)C1)C2 | 2.1% | 25.9µM* | -10.5% | -3.8% | ? | -2.3
Cc1cccc(C(=O)NC(=S)NNC(=O)COc2ccc(Cl)cc2)c1 | -17.3% | ? | 6.3% | -11.8% | ? | 25.8
COCCCNC(=O)Cc1c(C)c2c(cc(C)c3c(C)c(C)oc32)oc1=O | 7.4% | ? | 14.6% | -7.7% | 13µM* | 29.7
CCN(CC)S(=O)(=O)c1ccc(O)c(NC(=O)CN2CCc3ccccc3C2)c1 | -0.3% | 1.3% | 3.3% | 0.3% | ? | 7.1
COc1ccc2[nH]c3c(c2c1)CCN1C(=O)C(CC(=O)NCCC2=CCCCC2)C[C@H](C(=O)N2CCCCC2)[C@@]31CCc1ccccc1 (stereo partly drawn) | 9.0% | ? | 7.3% | 5.1% | ? | 6.5
O=C1C=CC2(O[C@H](c3ccccc3)[C@@H](c3ccccc3)O2)[C@H](Sc2ccccc2O)C1 | 4.61µM* | 0.461µM* | · | 3.26µM* | 0.581µM* | -116.8*
CCOC(=O)c1sc(NC(=O)c2cc(-c3ccc(C)cc3)nc3ccccc23)c(C#N)c1C | 16.4µM* | 20.6µM* | ? | ? | 16.4µM* | -4.7
C[C@@H]1COc2cc(N3CCC[C@@H]3CO)ccc2S(=O)(=O)N1 | 21.2% | 2.6% | · | 9.9% | -16.4% | 0.0
CCOC(=O)N1CCN(C(=O)c2ccc3c(c2)N(Cc2cccc(Cl)c2)C(=O)c2ccccc2S3=O)CC1 (stereo not drawn) | -7.5% | 16.4µM* | ? | -22.5% | 25.9µM* | -22.8
Cc1cc(Oc2ccccc2)nc(SCC(=O)Nc2ccccc2)n1 | -6.4% | ? | -24.2% | -5.3% | -28.7% | 1.8
CC(=O)c1cccc(-n2nnnc2SCC(=O)Nc2cc(C)on2)c1 | 19.4% | -15.6% | ? | 0.9% | -12.7% | 13.7
CCOc1cccc2sc(NC(=O)CCS(=O)(=O)c3ccccc3)nc12 | -4.1% | 8.2µM* | ? | ? | 8.2µM* | i
COc1ccc(C)cc1NC(=O)CSc1ccc(-c2sc(C)nc2C)nn1 | -0.9% | 13µM* | -17.5% | -12.6% | ? | ?
O=C(Nc1ncccc1O)c1ccc2c(c1)OCO2 | -32.8% | ? | ? | -19.8% | 16.4µM* | 26.6
COc1c(OC(C)=O)ccc(/C=C/c2ccc3ccccc3n2)c1[N+](=O)[O-] | ? | ? | ? | ? | ? | -4.6
SMILES | HT1080NT lethal | TDP1 cell CPT | ELG1 repair inh | HT1080 IDH1KD tx | TDP1 cell noCPT | IL1B secr inh
CC(=O)CCC(=O)N1CCCC(N2CCN(c3cccc(Cl)c3)CC2)C1 (stereo not drawn) | 8.8% | 6.5% | 7.1% | 0.8% | 0.2% | 0.2
COC(=O)CS(=O)(=O)c1ccsc1C(=O)Nc1ccc(F)c(F)c1 | -6.3% | 11.5% | -6.8% | -7.6% | -1.5% | -9.5
Cc1cc(NC(=O)/C=C/c2cccc(F)c2)n(-c2nc3ccccc3[nH]2)n1 | -8.1% | 23.1µM* | ? | -16.8% | 11.6µM* | -0.4
CCC(C)NC(=O)Cc1ccc(-c2ccccc2)cc1 (stereo not drawn) | -5.2% | ? | -16.3% | 0.9% | 20.6µM* | -8.0
Cc1oc(-c2ccc(Cl)cc2)nc1CN1CCC(C(=O)NCC2CCCO2)CC1 (stereo not drawn) | -10.0% | -9.3% | -1.4% | -8.0% | -1.3% | ?
CC(C)c1ccccc1Oc1c(C(F)(F)F)oc2c(CN3CCN(C)CC3)c(O)ccc2c1=O | · | -18.8% | · | · | -4.5% | ·
CCOC(=O)C1CCN(C2=NC(=O)/C(=C/c3ccccc3OC)S2)CC1 | 2.0% | ? | 1.4% | 4.3% | -5.7% | 15.3
Cc1noc(C)c1COc1ccc(C(=O)OCC(=O)Nc2ccc(S(N)(=O)=O)cc2)cc1 | 13.5% | ? | 4.2% | -1.4% | 16.4µM* | -20.1
O=C(c1ccc(F)cc1F)N1CCCC(c2nc(-c3cccs3)no2)C1 (stereo not drawn) | -19.7% | ? | ? | 1.8% | -20.7% | 18.4
c1ccc(-c2nc3nc4ccccc4nc3n2CC2CCCO2)cc1 (stereo not drawn) | 7.6% | ? | 0.0% | 5.7% | 14.6µM* | -3.2
COc1ccc(-c2csc3nc(-c4ccc(C)cc4)oc(=O)c23)cc1OC | 19.3% | 9.2µM* | 9.2% | 13.8% | 10.3µM* | -1.2

Bioassay records (PubChem)
